Source: PubChem BioAssay (NCATS)
Records with an inconclusive call do not appear. Activity calls are given as the source filed them. The call rests on the fitted dose curve; in most records, active means well fitted inhibition curve with a large enough effect; inconclusive means small, poorly fitted or top-dose-only effect; inactive means flat fitted curve, though single readings scatter.

Key:
Assay in all cases: qHTS profiling for inhibitors of Plasmodium falciparum proliferation (AID 504749); further: nearly all actives have a fitted effect of over 60% in size
Settings in all cases: P. falciparum in erythrocytes, SYBR Green DNA, 72 h; series mostly up to 28.7 µM
C2A = test system: C2A
Outline: (§1)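 P. falciparum-infected erythrocytes (0.3% parasitemia, 2.5% hematocrit final) were exposed to compounds for 72 h at 37 C in 5% CO2, then lysed with SYBR Green buffer overnight at room temperature; parasite DNA fluorescence was normalized to artemisinin and DMSO controls.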

CP185 = test system: CP185
Outline: as §1

CP191 = test system: CP191
Outline: as §1

CP192 = test system: CP192
Outline: as §1

CP194 = test system: CP194
Outline: as §1

CP201 = test system: CP201
Outline: as §1

CP203 = test system: CP203
Outline: as §1

CP211 = test system: CP211
Outline: as §1

CP215 = test system: CP215
Outline: as §1

CP217 = test system: CP217
Outline: as §1

Measured: Potency

O=C(CCBr)N1CCN(C(=O)CCBr)CC1
inactive: all assays above

NCC1CCC(C(=O)Oc2ccc(CCC(=O)O)cc2)CC1 (stereo not given)
inactive: all assays above

C[C@@H]1O[C@@H](OC[C@H]2O[C@@H](Oc3c(-c4ccc(O)c(O)c4)oc4cc(O)cc(O)c4c3=O)[C@H](O)[C@@H](O)[C@@H]2O)[C@H](O)[C@H](O)[C@H]1O
inactive: all assays above

CCCCCCCCCCCCCCCCN
inactive: all assays above

Cn1c([N+](=O)[O-])cnc1COC(N)=O
inactive: all assays above

O=C(OOC(=O)c1ccccc1)c1ccccc1
inactive: all assays above

COC(=O)c1ccc(O)cc1
inactive: all assays above

O=C1c2ccccc2S(=O)(=O)N1CCCCN1CCN(c2ncccn2)CC1
inactive: all assays above

CNCc1ccccc1
inactive: all assays above

OCc1ccc(Cl)cc1Cl
inactive: all assays above

OCC(O)CS (stereo not given)
inactive: all assays above

NS(=O)(=O)c1cc2c(cc1C(F)(F)F)NCNS2(=O)=O
inactive: all assays above

Cc1c(I)c(=O)n(-c2ccccc2)n1C
inactive: all assays above

O=C(O)CCCCC1CCSS1 (stereo not given)
inactive: all assays above

CN(C/C=C/C#CC(C)(C)C)Cc1cccc2ccccc12
inactive: all assays above

O=C1CC[C@@H](C(=O)O)N1
inactive: all assays above

NC(=O)CC[C@@H](N)C(=O)O
inactive: all assays above

COc1cc(C(=O)NCCCCCC(=O)O)cc(OC)c1OC
inactive: all assays above

Cc1cccc(C(=O)O)c1O
inactive: all assays above

NC(=O)NS(=O)(=O)c1ccc(N)cc1
inactive: all assays above

O=c1[nH]c(=O)c2ccccc2o1
inactive: all assays above

CC(N)CCCC(C)(C)O (stereo not given)
inactive: all assays above
